Experimental data reported in PubChem BioAssay (NCI).
Compounds without any hit were thinned out: in the full panel of roughly 79,000, 15% have a hit. Unmarked numbers belong to inactive results. Activity calls are given as the source filed them. Cut-off read from the data, not from the text of the source: active = growth inhibition above about 70%; inactive = the rest.

Key:
[1] = NCI Yeast Anticancer Drug Screen. Data for the rad50 strain (AID 155);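 note: 0% = growth of vehicle-only cultures of the same strain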; conditions: S. cerevisiae rad50 strain growth inhibition, active compounds read high
Procedure, shortened: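 DNA repair mutant yeast, compound exposure, growth read-out; inhibition is taken relative to vehicle.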

[2] = NCI Yeast Anticancer Drug Screen. Data for the mec2-1 strain (AID 157); conditions: S. cerevisiae mec2-1 strain, active compounds read high
Procedure, shortened: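 Strain: mec2-1 (DNA repair/cell cycle alteration). Compound exposure, then growth measured; inhibition expressed relative to vehicle.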

[3] = NCI Yeast Anticancer Drug Screen. Data for the sgs1 mgt1 strain (AID 161);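 note: 0% = growth of cultures given vehicle only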; conditions: S. cerevisiae sgs1 mgt1 strain, active compounds read high
Procedure, shortened: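 Test agents were incubated with a DNA-repair-mutant yeast strain. Growth was then read and compared against vehicle-treated controls.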

[4] = NCI Yeast Anticancer Drug Screen. Data for the cln2 rad14 strain (AID 165);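 note: 0% = growth equal to vehicle treated cultures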; conditions: S. cerevisiae cln2 rad14 strain, active compounds read high
Procedure, shortened: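 Compounds are applied to the cln2 rad14 yeast strain, and growth is then compared with that of vehicle-treated cultures to give inhibition.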

[5] = NCI Yeast Anticancer Drug Screen. Data for the bub3 strain (AID 167); conditions: S. cerevisiae bub3 mutant strain, active compounds read high
Procedure, shortened: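 In this screen, a yeast mutant lacking normal mitotic checkpoint function is challenged with compound. Relative growth versus vehicle gives the inhibition value.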

[6] = NCI Yeast Anticancer Drug Screen. Data for the mlh1 rad18 strain (AID 175); conditions: S. cerevisiae mlh1 rad18 strain growth inhibition, active compounds read high
Procedure, shortened: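 Read-out is yeast growth inhibition, calculated against vehicle-only controls. The compound was applied to a strain engineered with DNA damage repair alterations.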

[7] = at 5.0 µM (retest, dose inferred, filed as 0.5)
[8] = at 50.0 µM (retest, dose inferred, filed as 5.0)

Row | SMILES | growth inhibition [1, 7] [%] | growth inhibition [1, 8] | growth inhibition ([1]; at 50.0 µM) | growth inhibition [2, 7] [%] | growth inhibition [2, 8] | growth inhibition ([2]; at 50.0 µM) | growth inhibition [3, 7] [%] | growth inhibition [3, 8] | growth inhibition ([3]; at 50.0 µM) | growth inhibition [4, 7] [%] | growth inhibition [4, 8] | growth inhibition ([4]; at 50.0 µM) | growth inhibition [5, 7] [%] | growth inhibition [5, 8] | growth inhibition ([5]; at 50.0 µM) | growth inhibition [6, 7] [%] | growth inhibition [6, 8] | growth inhibition ([6]; at 50.0 µM)
1 | CC[n+]1cnc(N)c2c(-c3ccc(Cl)cc3)cn(-c3ccc(C)cc3)c21 | -2 | 98% (active) | 93.1% (active) | -4 | 99% (active) | 95.5% (active) | -6 | 99% (active) | 97.9% (active) | -6 | 98% (active) | 46.9% | -1 | 98% (active) | 80.3% (active) | -3 | 98% (active) | 97.8% (active)
2 | O=C1OC(CCl)CC12CC(CCl)OC2=O (configuration not stated) | 1 | 2% | 93.7% (active) | -4 | 3% | 89.7% (active) | -1 | 1% | 94% (active) | -1 | 1% | 79.6% (active) | 0 | -3% | 96% (active) | -3 | 0% | 95.9% (active)
3 | CCN(CCCOc1ccccc1)CCN(CC)CCCOc1ccccc1 | 1 | 13% | 34.5% | 19 | 38% | 33.2% | 1 | 59% | 60.9% | 0 | 11% | 73.2% (active) | 2 | 14% | 42% | 15 | 44% | 35.6%
4 | Cc1cccc2c1Oc1ccccc1C2N1C(=O)/C(=C/c2cccs2)SC1=S (configuration not stated) | 1 | 12% | 51.8% | -23 | 37% | 53.8% | -6 | 28% | 88% (active) | -11 | 1% | 72.2% (active) | -8 | -4% | 26.4% | 2 | 45% | 42.4%
5 | ICCCCSc1cc(-c2ccccc2)[o+]c2ccccc12 | 23 | 92% (active) | 93% (active) | 10 | 51% | 72.2% (active) | 19 | 75% (active) | 75.2% (active) | 1 | 49% | 24.3% | 7 | 85% (active) | 75.4% (active) | 11 | 71% (active) | 88.8% (active)
6 | Cc1ccc(-n2cc(-c3ccc(Cl)cc3)c3c(NN)ncnc32)cc1 | -20 | 30% | 85.7% (active) | -11 | 65% | 87.6% (active) | -8 | 61% | 87.5% (active) | -20 | 37% | 90.3% (active) | -19 | 53% | 87.7% (active) | -14 | 65% | 76.6% (active)
7 | COc1cccc(=O)cc1 | 5 | 86% (active) | 83.3% (active) | 12 | 51% | 26.4% | 11 | 83% (active) | 93.5% (active) | 7 | 32% | 19.4% | 3 | 85% (active) | 92.9% (active) | 3 | 94% (active) | 76.4% (active)
8 | Cc1ccc(NC(=O)CCC(=O)CC(=O)C(C)(C)C)cc1C | 16 | 7% | 1.1% | 2 | -2% | -14.3% | 13 | 3% | -13.8% | -5 | 4% | 34.8% | -6 | 3% | -7.9% | -2 | -4% | -15.7%
9 | CC(=O)Nc1ccc2c(c1)C(S)c1ccccc1-2 (configuration not stated) | -5 | 32% | 52% | 9 | 27% | 31.7% | 2 | 53% | 46.6% | -70 | 18% | 33.2% | -1 | -60% | 49.4% | -2 | 71% (active) | 37.2%
